# Test results from PubChem BioAssay AID720541 (National Center for Advancing Translational Sciences (NCATS), 2013).
# Out of some 1,300 compounds screened, about 420 (32%) were called active. Inconclusive results (about 32%) are left out. Calls follow the shape of the dose curve; as a rule, active = well fitted inhibition curve with a large enough effect; inconclusive = small, poorly fitted or top-dose-only effect; inactive = no such curve, though single readings can be large or run the other way. The list shows a part of the results. Entries that show only a call come without a potency.
# Biological target: C-terminal-binding protein 1 (Homo sapiens) (UniProt Q13363)
# Assay: qHTS for Inhibitors of the Phosphatase Activity of Eya2: Carboxyl-terminal binding protein (CtBP) Counterscreen for Cherry-picked Compounds; also: nearly all actives have a fitted effect of over 65% in size
# Details: purified protein-protein binding, AlphaScreen, 3 h; series mostly up to 46.1 µM
# Text: The Eya protein family is an essential co-activator of the Six1 transcription factor. Six1 is a developmental gene that is abnormally re-expressed in a large percentage of breast cancers. This over-expression plays a causal role in the initiation and metastatic development of breast cancers. The Eya family of protein is also found to contain a unique HAD phosphatase domain with protein tyrosine phosphatase activity which can potentially play a role in Six1-mediated breast tumorigenesis. Recently, Eya2 is found to dephosphorylate the histone variant H2AX and direct cells towards DNA repair instead of apoptosis in the event of DNA damage.
# A 1536 well format, fluorescence based qHTS assay was developed and used to target the phosphatase activity of Eya2 (AID 488837). In addition, a CtBP counterscreen was developed using the AlphaScreen technology to evaluate compound selectivity to target […]. The data herein reports the activity of the cherry-picked compounds against the CtBP AlphaScreen. Compounds that are active or have > 100 fold selectivity vs. the Eya2 activity were excluded for further characterization. Inactivity is the desired outcome for the CtBP counterscreen.
# NIH Chemical Genomics Center [NCGC]
# NIH Molecular Libraries Probe Centers Network [MLPCN]
# Assay Submitter (PI): Rui Zhao, University of Colorado Denver
# Four microliters of reagent (25 nM GST-E1A, 25 nM CtBP-6x HIS) was dispensed in a 1536 well Greiner plates. Twenty-three nanoliter of test compounds (final concentration of 2.5 nM - 46 uM) and positive control E1A peptide inhibitor (final concentration of 0.14 nM - 4.6 uM) were added to the plates using the Kalypsys pintool equipped with a 1536 pin head. The plates was then incubated at room temperature for 2 hours followed by addition of 1 uL Alpha bead donor / acceptor mix (20 ug/mL final concentration). The assay plates were incubated for additional 1 hour at room temperature and protected from light. The AlphaScreen signal was obtained using the PerkinElmer EnVision plate reader using the 680 nm excitation and 520 - 620 nm emission filters. The data was normalized to the E1A peptide inhibitor for maximum inhibition and DMSO treated wells as negative control.
# Potency is read from the fitted curve at half-maximal effect.
row,Compound,Potency
1,NNC(=O)c1nc[nH]c1C(=O)Nc1ccccn1,8.49 µM (active)
2,COc1cc(NC(=O)c2cccs2)c(OC)cc1NC(=O)Nc1ccc(F)cc1,inactive
3,O=C(NN1C(=O)/C(=C\c2ccc(O)c([N+](=O)[O-])c2)SC1=S)c1ccccc1Cl,12 µM (active)
4,O=C(CNC(=O)c1cccs1)OCC(=O)c1ccc(Cl)cc1,inactive
5,Cc1ccc(OCCSc2nc3ccccc3n2CCC(=O)O)c(C(C)C)c1,inactive
6,COc1ccc(C2NC(C(=O)O)Cc3c2[nH]c2ccccc32)cc1CN1CCN(c2ccc(F)cc2)CC1 (centres undefined),inactive
7,CC(C)CCNC(=O)c1onc(CSc2ccncc2)c1C(=O)NCCC(C)C,inactive
8,N#Cc1c(N)n(-c2cccc(C(=O)O)c2)c2nc3ccccc3nc12,10.7 µM (active)
9,COCc1cc(O)c(O)c(O)c1-c1c(COC)cc(O)c(O)c1O,inactive
10,O=C(c1cccc(-n2cccc2)c1)N1CCN(S(=O)(=O)c2ccccc2)CC1,inactive
11,Cc1ccc(S(=O)(=O)Nc2c(C)n(C)n(-c3ccccc3)c2=O)cc1C(=O)OC(C)C(=O)N(C)c1ccccc1 (centres undefined),inactive
12,COc1cc(NC(=O)c2cccs2)c(OC)cc1NC(=O)Cc1ccccc1,7.57 µM (active)
13,O=C(Oc1ccc(C(=S)N2CCOCC2)cc1)c1ccc(F)cc1,inactive
14,CN1C(=O)/C(=C2\SC(=S)N(NC(=O)c3cccnc3)C2=O)c2ccccc21,15.1 µM (active)
15,CCCc1nc(N2CCN(C)CC2)c2sc(=S)n(-c3ccccc3)c2n1,inactive
16,COc1ccc(-c2nc(N)ncc2-c2csc(C)n2)c(O)c1,inactive
17,C[n+]1ccc(/C=C/c2cc[n+](C)c3ccccc23)c2ccccc21,15.1 µM (active)
18,N#Cc1c2nc3ccccc3nc2n2cc(NC(=O)c3ccc(F)cc3)ccc12,3.79 µM (active)
19,NC(=O)c1nc(C(=O)N2CCCCC2)c2ccccc2n1,inactive
20,CN(C)c1ccc(/C=C2\C=Cc3ccccc32)cc1,8.49 µM (active)
21,Cc1nc2ncccn2c1-c1csc(Nc2ccccc2)n1,2.39 µM (active)
22,O=c1c(CO)cc(CO)cc(CO)c1O,9.53 µM (active)
23,COc1cc(/C=C2\C(C)=C(C#N)c3nc(N)c(C#N)c(C)c32)ccc1OCC(=O)O,8.49 µM (active)
24,Cc1ccc(-n2[nH]c(C)c(C=Nc3ccc(S(=O)(=O)Nc4nccs4)cc3)c2=O)cc1C,7.57 µM (active)

row,Compound,Potency
1,O=C1c2cccc(Sc3ccccc3)c2C(=O)c2c(Sc3ccccc3)cccc21,3.79 µM (active)
2,COc1ccc(N(CC(=O)N2CCCCC2)S(=O)(=O)c2c(C)nn(C)c2C)cc1,inactive
3,Cc1ccc(S(=O)(=O)N2c3ccccc3-c3c(ssc3=S)C2(C)C)cc1,15.1 µM (active)
4,O=C1c2cccc3cccc(c23)C(=O)N1CCCN1CCN(c2ccc(F)cc2)CC1,inactive
5,Cc1nc(NC(=O)CSc2nnc(-c3ccccc3)c(-c3ccccc3)n2)c(Cl)cc1Cl,inactive
6,O=[N+]([O-])c1ccc([N+](=O)[O-])c(Nc2ccc(N3CCOCC3)cc2)c1,inactive
7,CN(C)c1ccc(-c2ccnc3c2CC(C)(C(=O)NCCC(F)(F)F)O3)cc1 (centres undefined),inactive
8,Cc1cc(/C=C2\C=Cc3ccccc32)ccc1N(C)C,8.49 µM (active)
9,C/C=C/c1ccc(OCCSc2nc(C)cc(=O)[nH]2)c(OC)c1,10.7 µM (active)
10,N#CC1=C(N)n2c(s/c(=C\c3cccs3)c2=O)=C(C#N)C1c1cccs1 (centres undefined),13.5 µM (active)
11,c1ccc(-c2ccc(C3=Nn4c(nnc4-c4cc(-c5ccccc5)n[nH]4)SC3)cc2)cc1,inactive
12,Cc1ccccc1N=C1NC(=O)/C(=C/c2cccn2C)S1,inactive
13,O=C(Nc1nc(-c2ccccn2)cs1)c1cccc(S(=O)(=O)N2CCOCC2)c1,1.69 µM (active)
14,CCOc1ccc(Nc2nc(N)nc(CN(C)C3CCCCC3)n2)cc1,inactive
15,Nc1[nH]nc2ncc3cc4ccccc4nc3c12,10.7 µM (active)
16,C[C@H](O)[C@@H]1CN2CCc3c([nH]c4ccc(-c5ccc6c(c5)OCO6)cc34)[C@@H]2C[C@@H]1N(C)C(=O)NC1CCCCC1,inactive
17,COCCN(Cc1cc2cc3c(cc2nc1Cl)OCO3)C(=O)Nc1ccc(OC)cc1,inactive
18,Cc1cc2oc(C(=O)N(Cc3ccc(N(C)C)cc3)CC3CCCO3)c(C)c2cc1C (centres undefined),inactive
19,Cc1cc(C)n2nc(SCCOc3ccccc3F)nc2n1,12 µM (active)
20,O=C(CSc1nnc2c3ccccc3c3ccccc3c2n1)Nc1ccccc1F,12 µM (active)
21,O=C(CSc1nnc2c(n1)[nH]c1ccccc12)Nc1cccc(S(=O)(=O)N2CCOCC2)c1,inactive
22,CCOC(=O)c1cc(-c2ccc(N3CCOCC3)cc2)nn1-c1ccccc1C(=O)O,inactive
23,CC(C)Nc1nnc(SCC(=O)Nc2ccc3c(c2)C(=O)c2ccccc2C3=O)s1,5.36 µM (active)
24,CCOc1ccc(S(=O)(=O)Nc2cc(SCC(=O)O)c(O)c3ccccc23)cc1,21.3 µM (active)

row,Compound,Potency
1,Cc1nc(C)c(-c2csc(Nc3ccc(O)c(C(=O)O)c3)n2)s1,15.1 µM (active)
2,COc1ccc(NC(=O)CN(C)C(=O)c2cccc(-n3cccc3)c2)cc1,inactive
3,COc1cc(NS(=O)(=O)c2ccc(N/C=C\C(=O)c3ccc(OC)c(OC)c3)cc2)nc(OC)n1,8.49 µM (active)
4,OC(c1ccc(Cl)cc1)c1nccc2ccccc12 (centres undefined),inactive
5,CCOC(=O)c1cnc2c(C#N)cnn2c1N,10.7 µM (active)
6,COc1cc(NC(=O)c2cccs2)c(OC)cc1NC(=O)CCC(=O)Nc1ccc2ncccc2c1,1.69 µM (active)
7,Fc1ccc(-c2ccc(CNCc3ccccn3)o2)cc1,15.1 µM (active)
8,COc1ccc(/C=C/C(=O)Nc2ccc3nc4n(c(=O)c3c2)CCCC4)cc1,inactive
9,Cc1ccc(Nc2nc(NCCO)nc3c2cnn3C)cc1Cl,7.57 µM (active)
10,Cn1c(=O)c2c(ncn2CC(=O)Nc2cccc(S(=O)(=O)Nc3ccccc3F)c2)n(C)c1=O,8.49 µM (active)
11,COc1ccc(C2c3[nH]c4ccccc4c3C[C@H]3C(=O)N(C4CCN(Cc5ccccc5)CC4)CC(=O)N23)cc1OC (some centres undefined),inactive
12,Cc1c(C(=O)/C=C/N(C)C)nnn1-c1ccc(Cl)cc1Cl,inactive
13,COC(=O)c1ccccc1NC1=C/C(=N\S(=O)(=O)c2cccs2)c2ccccc2C1=O,1.69 µM (active)
14,O=c1nc(-c2ccccc2)c2cc(Cl)ccc2[nH]1,13.5 µM (active)
15,O=S(=O)(Nc1cccc(-c2cn3cccnc3n2)c1)c1ccccc1,4.26 µM (active)
16,Fc1cccc(Cc2c(-c3ccco3)nc3ccc(Br)cn23)c1,inactive
17,O=C(CSc1ccc2c(c1)OCCO2)Nc1ccc2c(c1)OCO2,inactive
18,COc1ccc(C(=O)Nc2cc(OC)c(NC(=O)Nc3ccccc3)cc2OC)cc1,inactive
19,CCOC(=O)c1nc(Nc2ccc(Nc3ccccc3)cc2)c2ccccc2n1,13.5 µM (active)
20,COc1ccc(N2CCN(C(=O)c3cc(-c4cc(OC)ccc4OC)nc4ccccc34)CC2)cc1,13.5 µM (active)
21,N#Cc1c(=O)c2nc(NCc3ccccc3)ncc2n2ccccc12,4.26 µM (active)
22,Cc1ccc(C(=O)Nc2cccc(-c3nc4ncccc4o3)c2)cc1,inactive
23,Nc1ccccc1C(=O)NNc1c2ccccc2nc2ccccc12,6.75 µM (active)
24,COc1ccc(/C=C/C(=O)Nc2cccc(S(=O)(=O)N3CCOCC3)c2)cc1OC,15.1 µM (active)

row,Compound,Potency
1,CC(=O)Nc1ccc(S(=O)(=O)Nc2ccc(N3CCCCC3)cc2)cc1,8.49 µM (active)
2,N#C/C(=C\c1ccc(-c2ccc(C(=O)O)cc2)o1)C(=O)Nc1ccc(F)cc1,7.57 µM (active)
3,O=C(Nc1ccc(S(=O)(=O)Nc2cnc3ccccc3n2)cc1)c1ccc(Cl)c([N+](=O)[O-])c1,2.13 µM (active)
4,Cc1csc(NC(=O)CSc2sc3c(O)cc(=O)[nH]c3c2C#N)n1,12 µM (active)
5,CC12CC3(C)CC(C)(C1)CC(C(=O)NC(=S)N1CCOCC1)(C2)C3,inactive
6,CC(=O)Nc1ccc(S(=O)(=O)N2C3CCCC2CC(NC(=O)C2CCCCC2)C3)cc1 (centres undefined),inactive
7,CSc1ccc(/C=N/N2CCN(Cc3ccc(C)cc3C)CC2)cc1,inactive
8,O=C(O)c1ccc(CSc2nc3ccccc3c(=O)n2-c2ccccc2)cc1,inactive
9,Oc1c(Br)cc(Br)cc1CNc1cccc2cccnc12,5.36 µM (active)
10,c1ccc2cc(CSCc3nc4ccccc4[nH]3)ccc2c1,inactive
11,O=C(C[n+]1ccccc1)c1ccc(O)c(O)c1,inactive
12,Cc1oc2c(Cl)c(Cl)c(O)c(CN(C)C)c2c1C(=O)c1ccc(Cl)cc1,15.1 µM (active)
13,Cc1cccc(Nc2nnc(SCC(=O)NCC3CCCO3)s2)c1 (centres undefined),15.1 µM (active)
14,CC1CCN(C(=O)Nc2ccc3nc(-c4ccco4)c(-c4ccco4)nc3c2)CC1,15.1 µM (active)
15,N#C/C(=C\c1ccc(OC(=O)c2ccc(Br)s2)cc1)c1nc2ccccc2[nH]1,inactive
16,CCCc1cc(=O)[nH]c(SCC(=O)Nc2ccc(C)cc2)n1,inactive
17,O=C(CSc1nc2ccccc2n1CCc1ccccc1)c1ccc(O)c(O)c1,inactive
18,COc1ccc(CC(=O)Nc2cccc(Cl)c2C)cc1S(=O)(=O)N1CCOCC1,inactive
19,CC(C)C(=O)NC(c1ccc(Cl)cc1Cl)c1ccc2cccnc2c1O (centres undefined),5.36 µM (active)
20,O=C(Cn1ccc(=O)[nH]c1=O)Nc1nccs1,inactive
21,COc1cc(C(=O)Nc2cccc(NC(=O)c3cccs3)c2)cc(OC)c1OC,inactive
22,Cc1cc(C)c2nc(SCC(=O)N(C)C3CCS(=O)(=O)C3)cc(C)c2c1 (centres undefined),inactive
